Results: article PMC7862700, “An all-to-all approach to the identification of sequence-specific readers for epigenetic DNA modifications on cytosine”

Key:
Experiment in all cases: DAPPL (digital affinity profiling via proximity ligation, sequencing); 10 mM Tris-HCl pH 7.5, 50 mM NaCl, 1 mM DTT, 4% glycerol, room temperature, 30 min; GST-TFs on glutathione beads, 16-mer random dsDNA library, 0.1% formaldehyde crosslink after washing; high values mean tight binding
Settings in all cases: protein: recombinant; tags: N-terminal GST; dsDNA, one strand shown
FLI1 = target: T1, FLI1 (Homo sapiens, UniProt Q01543 1-452)
T1 sequence: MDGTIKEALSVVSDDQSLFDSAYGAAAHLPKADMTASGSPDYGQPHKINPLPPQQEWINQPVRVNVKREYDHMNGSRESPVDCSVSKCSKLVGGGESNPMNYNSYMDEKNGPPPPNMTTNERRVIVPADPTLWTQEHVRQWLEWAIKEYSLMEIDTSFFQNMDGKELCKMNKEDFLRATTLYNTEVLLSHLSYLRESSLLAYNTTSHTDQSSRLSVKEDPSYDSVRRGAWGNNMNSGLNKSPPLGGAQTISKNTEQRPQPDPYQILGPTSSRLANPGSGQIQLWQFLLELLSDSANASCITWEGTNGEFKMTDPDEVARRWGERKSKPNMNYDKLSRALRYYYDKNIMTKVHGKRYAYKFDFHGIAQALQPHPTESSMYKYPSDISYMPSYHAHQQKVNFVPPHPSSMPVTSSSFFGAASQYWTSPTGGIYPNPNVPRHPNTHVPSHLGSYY
How it was run: (§1)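 Sequencing on an Illumina NextSeq500 followed washing, crosslinking with 0.1% formaldehyde, proximity ligation (BsaI/T4 ligase, 1 h, 37 °C) and PCR amplification of pools that had been incubated for 30 min at room temperature with 200 nmole of a random double-stranded 16-mer DNA library in Tris/NaCl/DTT/glycerol buffer. Each pool held DNA-barcoded human transcription factors, expressed in yeast as GST fusions and captured on glutathione beads, plus a tag-only sample. Binding signal is a hexamer's read frequency for a factor divided by its frequency in the tag-only sample.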

ELK1 = target: T2, ELK1 (Homo sapiens, UniProt P19419 1-428)
T2 sequence: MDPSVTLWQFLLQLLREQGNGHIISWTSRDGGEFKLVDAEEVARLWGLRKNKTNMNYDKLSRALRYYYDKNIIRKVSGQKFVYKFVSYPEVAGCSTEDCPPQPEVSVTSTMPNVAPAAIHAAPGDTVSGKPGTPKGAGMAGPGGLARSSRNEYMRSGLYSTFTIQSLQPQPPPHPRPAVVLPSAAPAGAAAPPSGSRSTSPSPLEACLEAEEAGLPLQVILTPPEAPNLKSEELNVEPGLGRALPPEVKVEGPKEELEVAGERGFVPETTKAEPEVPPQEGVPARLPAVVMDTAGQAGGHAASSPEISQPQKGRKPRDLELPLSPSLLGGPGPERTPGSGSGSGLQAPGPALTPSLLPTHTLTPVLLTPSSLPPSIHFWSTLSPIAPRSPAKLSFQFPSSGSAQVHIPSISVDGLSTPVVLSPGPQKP
How it was run: as §1

GABPA = target: T3, GABPA (Homo sapiens, UniProt Q06546 1-454)
T3 sequence: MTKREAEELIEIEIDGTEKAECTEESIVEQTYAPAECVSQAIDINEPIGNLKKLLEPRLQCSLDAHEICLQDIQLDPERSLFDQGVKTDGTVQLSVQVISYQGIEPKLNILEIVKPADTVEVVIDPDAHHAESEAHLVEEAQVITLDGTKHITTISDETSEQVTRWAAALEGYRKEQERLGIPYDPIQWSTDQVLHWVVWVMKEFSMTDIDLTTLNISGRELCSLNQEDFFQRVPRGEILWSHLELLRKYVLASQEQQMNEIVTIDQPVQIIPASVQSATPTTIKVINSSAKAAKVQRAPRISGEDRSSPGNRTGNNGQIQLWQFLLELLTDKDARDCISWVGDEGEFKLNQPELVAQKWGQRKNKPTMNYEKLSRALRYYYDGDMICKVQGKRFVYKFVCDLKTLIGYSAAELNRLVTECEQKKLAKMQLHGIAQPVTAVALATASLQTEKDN
How it was run: as §1

ELF1 = ELF1 (Homo sapiens, UniProt P32519 1-619)
How it was run: as §1

EHF = target: T4, EHF (Homo sapiens, UniProt Q9NZC4 1-300)
T4 sequence: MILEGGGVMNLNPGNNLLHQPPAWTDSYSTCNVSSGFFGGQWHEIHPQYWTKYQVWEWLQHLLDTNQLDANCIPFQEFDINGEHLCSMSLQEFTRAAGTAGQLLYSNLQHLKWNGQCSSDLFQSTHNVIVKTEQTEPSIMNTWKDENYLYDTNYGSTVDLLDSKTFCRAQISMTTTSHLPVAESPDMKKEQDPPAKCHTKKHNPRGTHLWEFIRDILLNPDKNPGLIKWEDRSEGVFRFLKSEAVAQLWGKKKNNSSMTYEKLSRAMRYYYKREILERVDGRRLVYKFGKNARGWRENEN
How it was run: as §1

SPI1 = SPI1 (Homo sapiens, UniProt P17947 1-270)
How it was run: as §1

SPIC = target: T5, SPIC (Homo sapiens, UniProt Q8N5J4 1-248)
T5 sequence: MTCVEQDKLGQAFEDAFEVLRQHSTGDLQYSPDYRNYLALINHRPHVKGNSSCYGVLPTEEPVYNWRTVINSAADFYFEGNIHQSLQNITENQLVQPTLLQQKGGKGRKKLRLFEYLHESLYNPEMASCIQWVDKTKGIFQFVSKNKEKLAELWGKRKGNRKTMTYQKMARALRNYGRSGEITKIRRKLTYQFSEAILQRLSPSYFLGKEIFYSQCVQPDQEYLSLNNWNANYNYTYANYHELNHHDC
How it was run: as §1

ELF4 = ELF4 (Homo sapiens, UniProt Q99607 1-663)
How it was run: as §1

ELK4 = target: T6, ELK4 (Homo sapiens, UniProt P28324-2 1-405)
T6 sequence: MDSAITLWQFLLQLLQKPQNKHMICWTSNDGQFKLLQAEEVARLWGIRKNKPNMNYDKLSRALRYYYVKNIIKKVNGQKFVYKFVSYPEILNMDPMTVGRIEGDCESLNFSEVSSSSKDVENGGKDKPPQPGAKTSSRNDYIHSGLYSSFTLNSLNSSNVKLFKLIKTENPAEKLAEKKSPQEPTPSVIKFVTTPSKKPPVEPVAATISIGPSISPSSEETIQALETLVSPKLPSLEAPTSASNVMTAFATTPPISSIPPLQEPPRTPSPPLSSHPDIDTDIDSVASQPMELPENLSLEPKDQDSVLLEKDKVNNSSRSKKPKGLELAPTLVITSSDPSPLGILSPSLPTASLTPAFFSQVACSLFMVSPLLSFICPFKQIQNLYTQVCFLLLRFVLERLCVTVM
How it was run: as §1

ETV2 = target: T7, ETV2 (Homo sapiens, UniProt O00321 1-342)
T7 sequence: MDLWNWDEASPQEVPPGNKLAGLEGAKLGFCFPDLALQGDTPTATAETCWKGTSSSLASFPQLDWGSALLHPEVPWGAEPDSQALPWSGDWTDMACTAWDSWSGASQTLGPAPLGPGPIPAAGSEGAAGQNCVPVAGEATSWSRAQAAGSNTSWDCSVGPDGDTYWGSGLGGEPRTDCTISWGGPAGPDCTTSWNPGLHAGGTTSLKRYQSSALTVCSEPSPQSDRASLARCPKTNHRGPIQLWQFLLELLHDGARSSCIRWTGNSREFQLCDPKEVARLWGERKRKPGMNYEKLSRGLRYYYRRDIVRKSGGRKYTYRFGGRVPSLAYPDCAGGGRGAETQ
How it was run: as §1

ELF3 = target: T8, ELF3 (Homo sapiens, UniProt P78545 1-371)
T8 sequence: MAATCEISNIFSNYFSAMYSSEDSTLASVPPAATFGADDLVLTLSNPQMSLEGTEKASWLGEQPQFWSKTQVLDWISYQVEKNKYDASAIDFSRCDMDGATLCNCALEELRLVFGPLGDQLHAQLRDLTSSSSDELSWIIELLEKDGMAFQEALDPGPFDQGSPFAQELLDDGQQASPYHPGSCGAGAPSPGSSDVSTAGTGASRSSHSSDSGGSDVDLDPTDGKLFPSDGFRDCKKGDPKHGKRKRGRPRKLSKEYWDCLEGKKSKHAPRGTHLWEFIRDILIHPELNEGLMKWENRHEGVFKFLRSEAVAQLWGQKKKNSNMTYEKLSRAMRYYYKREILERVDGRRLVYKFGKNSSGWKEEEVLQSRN
How it was run: as §1

CRX = CRX (Homo sapiens, UniProt O43186 1-299)
How it was run: as §1

ETV1 = ETV1 (Homo sapiens, UniProt P50549 1-477)
How it was run: as §1

ETS2 = target: T9, ETS2 (Homo sapiens, UniProt P15036 1-469)
T9 sequence: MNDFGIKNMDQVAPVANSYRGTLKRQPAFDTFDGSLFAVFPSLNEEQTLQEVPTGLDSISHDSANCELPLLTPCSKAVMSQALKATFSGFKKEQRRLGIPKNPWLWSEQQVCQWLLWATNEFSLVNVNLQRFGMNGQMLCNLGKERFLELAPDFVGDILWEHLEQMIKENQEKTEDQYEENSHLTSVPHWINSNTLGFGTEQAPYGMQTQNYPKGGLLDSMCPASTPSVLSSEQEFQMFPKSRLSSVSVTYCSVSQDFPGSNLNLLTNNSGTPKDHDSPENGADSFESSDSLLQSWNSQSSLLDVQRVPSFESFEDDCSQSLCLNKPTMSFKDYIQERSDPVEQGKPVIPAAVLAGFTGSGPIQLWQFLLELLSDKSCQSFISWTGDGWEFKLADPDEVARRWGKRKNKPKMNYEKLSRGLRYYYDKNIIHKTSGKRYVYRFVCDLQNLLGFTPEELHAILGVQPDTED
How it was run: as §1

ETV7 = target: T10, ETV7 (Homo sapiens, UniProt Q9Y603 1-341)
T10 sequence: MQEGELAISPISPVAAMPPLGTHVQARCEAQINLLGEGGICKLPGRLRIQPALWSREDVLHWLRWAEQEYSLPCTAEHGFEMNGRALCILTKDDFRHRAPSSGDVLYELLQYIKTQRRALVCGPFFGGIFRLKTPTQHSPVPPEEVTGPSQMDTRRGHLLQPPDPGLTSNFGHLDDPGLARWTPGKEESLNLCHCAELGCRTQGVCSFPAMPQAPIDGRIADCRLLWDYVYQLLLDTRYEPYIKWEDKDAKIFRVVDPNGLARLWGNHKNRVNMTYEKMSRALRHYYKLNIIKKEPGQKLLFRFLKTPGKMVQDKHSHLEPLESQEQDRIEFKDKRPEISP
How it was run: as §1

ETV3 = target: T11, ETV3 (Homo sapiens, UniProt P41162-2 1-143)
T11 sequence: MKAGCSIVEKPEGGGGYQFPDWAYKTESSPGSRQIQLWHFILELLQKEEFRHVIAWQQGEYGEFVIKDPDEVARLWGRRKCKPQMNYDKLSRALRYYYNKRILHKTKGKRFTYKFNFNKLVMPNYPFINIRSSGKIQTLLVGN
How it was run: as §1

Chain of ELF4 (Q99607 whole entry): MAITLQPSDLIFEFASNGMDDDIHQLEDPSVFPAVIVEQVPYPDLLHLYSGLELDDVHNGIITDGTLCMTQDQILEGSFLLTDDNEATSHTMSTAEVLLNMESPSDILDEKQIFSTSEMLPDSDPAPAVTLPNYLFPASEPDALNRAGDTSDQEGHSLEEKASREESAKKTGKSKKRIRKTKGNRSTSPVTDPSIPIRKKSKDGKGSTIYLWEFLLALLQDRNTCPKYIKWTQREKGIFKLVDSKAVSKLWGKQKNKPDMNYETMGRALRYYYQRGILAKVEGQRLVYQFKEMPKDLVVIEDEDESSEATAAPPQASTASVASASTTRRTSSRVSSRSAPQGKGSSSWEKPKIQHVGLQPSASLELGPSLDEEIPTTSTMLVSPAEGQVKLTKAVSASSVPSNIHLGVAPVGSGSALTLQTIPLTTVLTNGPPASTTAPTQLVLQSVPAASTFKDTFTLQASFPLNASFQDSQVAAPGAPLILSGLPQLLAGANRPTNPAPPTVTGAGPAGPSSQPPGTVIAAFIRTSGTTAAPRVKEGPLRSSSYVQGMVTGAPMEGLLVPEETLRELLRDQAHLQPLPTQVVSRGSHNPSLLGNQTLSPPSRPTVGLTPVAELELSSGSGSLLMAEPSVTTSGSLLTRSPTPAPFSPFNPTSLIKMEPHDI
Chain of CRX (O43186 whole entry): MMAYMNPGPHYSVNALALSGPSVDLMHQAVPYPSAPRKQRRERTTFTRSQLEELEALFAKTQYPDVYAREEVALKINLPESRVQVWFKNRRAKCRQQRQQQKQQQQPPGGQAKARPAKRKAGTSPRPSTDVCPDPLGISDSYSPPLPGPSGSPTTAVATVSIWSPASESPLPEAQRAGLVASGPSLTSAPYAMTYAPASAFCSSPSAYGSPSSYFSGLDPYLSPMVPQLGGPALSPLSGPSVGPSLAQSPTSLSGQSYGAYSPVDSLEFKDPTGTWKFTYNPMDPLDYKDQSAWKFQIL
Chain of ETV1 (P50549 whole entry): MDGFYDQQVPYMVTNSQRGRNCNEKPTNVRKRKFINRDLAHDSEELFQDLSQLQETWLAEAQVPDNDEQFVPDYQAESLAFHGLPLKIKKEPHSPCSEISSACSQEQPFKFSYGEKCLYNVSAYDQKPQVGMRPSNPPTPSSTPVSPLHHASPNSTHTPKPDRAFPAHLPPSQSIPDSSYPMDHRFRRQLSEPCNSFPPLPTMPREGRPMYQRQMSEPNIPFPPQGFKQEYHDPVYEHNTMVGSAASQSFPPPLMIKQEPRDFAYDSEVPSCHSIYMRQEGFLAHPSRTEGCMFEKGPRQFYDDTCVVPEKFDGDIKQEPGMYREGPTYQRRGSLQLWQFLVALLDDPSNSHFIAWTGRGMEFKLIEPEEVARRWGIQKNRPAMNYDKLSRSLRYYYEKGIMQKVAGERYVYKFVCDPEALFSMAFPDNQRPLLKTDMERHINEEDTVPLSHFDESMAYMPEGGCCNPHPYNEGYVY
Chain of ELF1 (P32519 whole entry): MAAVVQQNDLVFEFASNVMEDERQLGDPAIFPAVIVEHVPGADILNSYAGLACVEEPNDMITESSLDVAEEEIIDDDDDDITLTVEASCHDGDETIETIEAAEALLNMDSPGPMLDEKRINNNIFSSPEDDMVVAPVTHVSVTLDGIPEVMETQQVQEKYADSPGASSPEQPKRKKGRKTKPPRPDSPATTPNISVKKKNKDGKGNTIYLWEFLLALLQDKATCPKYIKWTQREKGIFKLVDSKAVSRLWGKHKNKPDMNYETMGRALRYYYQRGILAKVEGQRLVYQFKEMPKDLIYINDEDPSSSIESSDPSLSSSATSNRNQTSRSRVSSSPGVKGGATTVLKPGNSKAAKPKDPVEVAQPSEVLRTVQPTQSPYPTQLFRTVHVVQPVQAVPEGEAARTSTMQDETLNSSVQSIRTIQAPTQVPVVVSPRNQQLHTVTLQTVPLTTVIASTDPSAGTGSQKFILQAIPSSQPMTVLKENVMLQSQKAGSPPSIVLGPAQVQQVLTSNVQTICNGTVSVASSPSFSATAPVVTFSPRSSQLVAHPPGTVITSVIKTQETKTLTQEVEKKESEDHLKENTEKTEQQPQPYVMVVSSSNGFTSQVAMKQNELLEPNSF

AGCTGA
binding signal (FLI1): 1.02 fold enrichment (6-mer frequency, TF over GST control) | binding signal (ELK1): 1.07 fold enrichment (6-mer frequency, TF over GST control) | binding signal (GABPA): 1.01 fold enrichment (6-mer frequency, TF over GST control) | binding signal (ELF1): 1.1 fold enrichment (6-mer frequency, TF over GST control) | binding signal (EHF): 1.11 fold enrichment (6-mer frequency, TF over GST control) | binding signal (SPI1): 1.01 fold enrichment (6-mer frequency, TF over GST control) | binding signal (SPIC): 1.14 fold enrichment (6-mer frequency, TF over GST control) | binding signal (ELF4): 1.01 fold enrichment (6-mer frequency, TF over GST control) | binding signal (ELK4): 1.02 fold enrichment (6-mer frequency, TF over GST control) | binding signal (ETV2): 1.08 fold enrichment (6-mer frequency, TF over GST control) | binding signal (ELF3): 1.14 fold enrichment (6-mer frequency, TF over GST control) | binding signal (CRX): 1.11 fold enrichment (6-mer frequency, TF over GST control) | binding signal (ETV1): 1.08 fold enrichment (6-mer frequency, TF over GST control) | binding signal (ETS2): 1.04 fold enrichment (6-mer frequency, TF over GST control) | binding signal (ETV7): 1.09 fold enrichment (6-mer frequency, TF over GST control) | binding signal (ETV3): 1.05 fold enrichment (6-mer frequency, TF over GST control)
